According to PubChem BioAssay (NCI):
About 83,000 compounds went through this panel and 20% of them were active in at least one assay; those are over-represented in the sample as a whole.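 The endpoint reported here, percent growth, reads 100 for growth as untreated, 0 for no net growth and -100 for all cells dead.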 Values without a mark were called inactive. How the source made its calls: active means growth percent below 10; inactive means the rest.

system: MOLT-4 leukemia; experiment: NCI-60 one-dose screen, 48 h (100 = growth as untreated, 0 = no growth, -100 = all killed); details: 10 µM unless noted

SMILES | growth
COc1cc2c(cc1OC)C(C)N(S(N)(=O)=O)CC2 (stereo not drawn) | 91.8%
CCCC/C(CC)=N\NS(=O)(=O)c1ccc([N+](=O)[O-])cc1 | 101%
O=[N+]([O-])c1ccc(O)cc1Br | 104%
